Experiment in all cases: DAPPL (digital affinity profiling via proximity ligation, sequencing); 10 mM Tris-HCl pH 7.5, 50 mM NaCl, 1 mM DTT, 4% glycerol, room temperature, 30 min; GST-TFs on glutathione beads, 16-mer random dsDNA library, 0.1% formaldehyde crosslink after washing; high values mean tight binding
Conditions in all cases: protein: recombinant; tags: N-terminal GST; dsDNA, one strand shown

In one experiment the target is T1, ELK4 (Homo sapiens, UniProt P28324-2 1-405).
T1 sequence: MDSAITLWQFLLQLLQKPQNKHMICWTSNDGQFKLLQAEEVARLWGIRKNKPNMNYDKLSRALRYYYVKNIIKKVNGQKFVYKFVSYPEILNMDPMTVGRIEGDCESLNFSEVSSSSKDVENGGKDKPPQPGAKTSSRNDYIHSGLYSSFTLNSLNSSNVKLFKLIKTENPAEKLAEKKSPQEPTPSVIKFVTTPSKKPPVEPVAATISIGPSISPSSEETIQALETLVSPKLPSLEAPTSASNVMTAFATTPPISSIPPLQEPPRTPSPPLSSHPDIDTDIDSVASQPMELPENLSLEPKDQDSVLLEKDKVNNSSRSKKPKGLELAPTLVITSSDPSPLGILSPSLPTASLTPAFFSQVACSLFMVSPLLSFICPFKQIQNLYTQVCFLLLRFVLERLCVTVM
The gist of the method:
(§1)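 Each value of binding signal is a hexamer's read frequency for a factor divided by the same hexamer's frequency in the tag-only sample. Barcoded, bead-captured GST fusions of human transcription factors made in yeast were pooled with that sample and incubated with 200 nmole of a random double-stranded 16-mer DNA library in Tris/NaCl/DTT/glycerol buffer at room temperature for 30 min. Washing, 0.1% formaldehyde crosslinking, proximity ligation, PCR and Illumina NextSeq500 sequencing followed.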

Another experiment deals with T2, ETV2 (Homo sapiens, UniProt O00321 1-342).
T2 sequence: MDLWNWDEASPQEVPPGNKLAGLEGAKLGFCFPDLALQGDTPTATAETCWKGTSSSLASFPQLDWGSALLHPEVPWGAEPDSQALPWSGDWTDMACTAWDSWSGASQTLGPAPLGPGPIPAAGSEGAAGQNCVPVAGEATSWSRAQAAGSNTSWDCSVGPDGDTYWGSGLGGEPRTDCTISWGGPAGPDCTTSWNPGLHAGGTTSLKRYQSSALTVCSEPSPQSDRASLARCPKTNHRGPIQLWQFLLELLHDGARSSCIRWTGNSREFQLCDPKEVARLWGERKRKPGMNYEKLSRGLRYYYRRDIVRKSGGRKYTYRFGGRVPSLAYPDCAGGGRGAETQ
The gist of the method: as §1

In a further experiment the target is T3, ELF3 (Homo sapiens, UniProt P78545 1-371).
T3 sequence: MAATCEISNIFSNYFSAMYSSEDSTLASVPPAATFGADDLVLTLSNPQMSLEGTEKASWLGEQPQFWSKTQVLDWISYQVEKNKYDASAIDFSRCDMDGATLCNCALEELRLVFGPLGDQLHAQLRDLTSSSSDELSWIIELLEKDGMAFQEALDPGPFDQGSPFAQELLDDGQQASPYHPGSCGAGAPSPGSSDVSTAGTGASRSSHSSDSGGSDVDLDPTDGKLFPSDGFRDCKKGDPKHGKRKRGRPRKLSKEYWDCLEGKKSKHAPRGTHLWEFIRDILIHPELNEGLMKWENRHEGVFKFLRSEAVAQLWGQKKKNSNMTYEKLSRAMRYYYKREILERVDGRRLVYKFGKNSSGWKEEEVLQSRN
The gist of the method:
as §1

Another experiment deals with ETV1 (Homo sapiens, UniProt P50549 1-477). The gist of the method:
as §1

The target in the next experiment is T4, ERF (Homo sapiens, UniProt P50548 1-548).
T4 sequence: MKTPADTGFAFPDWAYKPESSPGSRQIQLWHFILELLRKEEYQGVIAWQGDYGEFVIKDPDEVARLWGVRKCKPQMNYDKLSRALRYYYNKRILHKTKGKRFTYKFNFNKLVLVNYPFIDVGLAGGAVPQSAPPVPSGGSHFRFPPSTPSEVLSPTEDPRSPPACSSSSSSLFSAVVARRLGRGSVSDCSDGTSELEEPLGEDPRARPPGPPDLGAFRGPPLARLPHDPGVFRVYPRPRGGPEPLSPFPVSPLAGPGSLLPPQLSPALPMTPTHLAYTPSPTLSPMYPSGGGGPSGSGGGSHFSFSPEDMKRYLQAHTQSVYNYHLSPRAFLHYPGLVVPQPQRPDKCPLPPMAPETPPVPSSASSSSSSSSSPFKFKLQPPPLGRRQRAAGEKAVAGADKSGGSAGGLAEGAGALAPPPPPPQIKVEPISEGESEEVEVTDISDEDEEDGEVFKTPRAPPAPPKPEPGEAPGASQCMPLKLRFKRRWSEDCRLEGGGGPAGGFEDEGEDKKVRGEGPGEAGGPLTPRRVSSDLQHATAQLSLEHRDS
The gist of the method: as §1

A further experiment has as its target T5, ETV3L (Homo sapiens, UniProt Q6ZN32 1-361).
T5 sequence: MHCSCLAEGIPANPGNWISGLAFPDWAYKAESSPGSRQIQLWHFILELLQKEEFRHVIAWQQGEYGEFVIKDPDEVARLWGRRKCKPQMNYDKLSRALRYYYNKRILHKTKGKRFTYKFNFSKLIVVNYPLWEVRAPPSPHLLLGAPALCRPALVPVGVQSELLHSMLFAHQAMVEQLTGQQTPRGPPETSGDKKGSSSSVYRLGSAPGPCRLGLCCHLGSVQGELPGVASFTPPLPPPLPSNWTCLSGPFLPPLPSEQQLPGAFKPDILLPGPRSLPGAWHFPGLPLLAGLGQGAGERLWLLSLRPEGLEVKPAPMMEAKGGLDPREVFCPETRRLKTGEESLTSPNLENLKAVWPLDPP
An outline of the steps:
as §1

The target in another experiment is T6, ETS2 (Homo sapiens, UniProt P15036 1-469).
T6 sequence: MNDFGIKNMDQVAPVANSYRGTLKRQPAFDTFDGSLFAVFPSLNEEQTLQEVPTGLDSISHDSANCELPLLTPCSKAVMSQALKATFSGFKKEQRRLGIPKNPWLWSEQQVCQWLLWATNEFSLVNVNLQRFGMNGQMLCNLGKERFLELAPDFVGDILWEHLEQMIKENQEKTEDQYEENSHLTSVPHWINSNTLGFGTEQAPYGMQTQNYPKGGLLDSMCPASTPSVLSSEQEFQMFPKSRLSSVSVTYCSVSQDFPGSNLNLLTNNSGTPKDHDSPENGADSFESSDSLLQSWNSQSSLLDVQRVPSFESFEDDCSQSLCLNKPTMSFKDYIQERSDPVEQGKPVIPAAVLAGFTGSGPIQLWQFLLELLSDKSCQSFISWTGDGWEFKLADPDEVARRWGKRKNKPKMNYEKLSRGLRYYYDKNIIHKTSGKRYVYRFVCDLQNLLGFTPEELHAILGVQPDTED
The gist of the method: as §1

The next experiment has as its target T7, SPDEF (Homo sapiens, UniProt O95238 1-335).
T7 sequence: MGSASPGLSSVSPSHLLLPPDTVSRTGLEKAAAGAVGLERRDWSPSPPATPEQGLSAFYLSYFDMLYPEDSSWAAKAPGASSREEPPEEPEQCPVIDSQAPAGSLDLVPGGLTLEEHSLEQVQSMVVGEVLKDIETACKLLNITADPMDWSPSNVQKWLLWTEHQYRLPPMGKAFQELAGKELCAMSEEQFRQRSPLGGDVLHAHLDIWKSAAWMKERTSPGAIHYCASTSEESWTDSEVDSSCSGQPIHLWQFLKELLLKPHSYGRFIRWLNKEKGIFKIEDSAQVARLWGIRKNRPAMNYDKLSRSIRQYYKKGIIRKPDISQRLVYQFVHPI
The gist of the method: as §1

In the next experiment the target is T8, ETV7 (Homo sapiens, UniProt Q9Y603 1-341).
T8 sequence: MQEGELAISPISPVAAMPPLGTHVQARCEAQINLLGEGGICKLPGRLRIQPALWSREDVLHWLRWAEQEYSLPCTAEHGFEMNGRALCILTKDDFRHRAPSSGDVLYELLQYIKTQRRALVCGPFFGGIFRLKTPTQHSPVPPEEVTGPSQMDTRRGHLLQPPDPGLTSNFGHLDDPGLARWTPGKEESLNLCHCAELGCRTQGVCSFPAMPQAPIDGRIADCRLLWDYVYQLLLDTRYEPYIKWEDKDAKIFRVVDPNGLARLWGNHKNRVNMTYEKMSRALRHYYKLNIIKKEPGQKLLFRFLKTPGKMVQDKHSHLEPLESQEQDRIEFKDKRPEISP
An outline of the steps: as §1

The target in a further experiment is T9, ELF5 (Homo sapiens, UniProt Q9UKW6-2 1-255).
T9 sequence: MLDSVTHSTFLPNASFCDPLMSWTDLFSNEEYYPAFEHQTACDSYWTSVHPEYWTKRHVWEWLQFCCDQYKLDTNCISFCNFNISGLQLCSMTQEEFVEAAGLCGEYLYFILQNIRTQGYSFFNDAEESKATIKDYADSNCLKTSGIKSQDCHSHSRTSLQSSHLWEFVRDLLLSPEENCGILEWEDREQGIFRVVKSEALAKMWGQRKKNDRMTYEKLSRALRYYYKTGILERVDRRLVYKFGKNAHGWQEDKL
The gist of the method:
as §1

For a further experiment, the target named is T10, ETV3 (Homo sapiens, UniProt P41162-2 1-143).
T10 sequence: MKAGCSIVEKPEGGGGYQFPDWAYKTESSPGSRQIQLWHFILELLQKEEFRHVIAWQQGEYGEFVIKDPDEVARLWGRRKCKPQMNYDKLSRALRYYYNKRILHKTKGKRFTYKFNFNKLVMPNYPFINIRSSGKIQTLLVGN
The gist of the method: as §1

The next experiment concerns the target ETV6 (Homo sapiens, UniProt P41212 1-452). The gist of the method: as §1

Chain of ETV1 (P50549 whole entry): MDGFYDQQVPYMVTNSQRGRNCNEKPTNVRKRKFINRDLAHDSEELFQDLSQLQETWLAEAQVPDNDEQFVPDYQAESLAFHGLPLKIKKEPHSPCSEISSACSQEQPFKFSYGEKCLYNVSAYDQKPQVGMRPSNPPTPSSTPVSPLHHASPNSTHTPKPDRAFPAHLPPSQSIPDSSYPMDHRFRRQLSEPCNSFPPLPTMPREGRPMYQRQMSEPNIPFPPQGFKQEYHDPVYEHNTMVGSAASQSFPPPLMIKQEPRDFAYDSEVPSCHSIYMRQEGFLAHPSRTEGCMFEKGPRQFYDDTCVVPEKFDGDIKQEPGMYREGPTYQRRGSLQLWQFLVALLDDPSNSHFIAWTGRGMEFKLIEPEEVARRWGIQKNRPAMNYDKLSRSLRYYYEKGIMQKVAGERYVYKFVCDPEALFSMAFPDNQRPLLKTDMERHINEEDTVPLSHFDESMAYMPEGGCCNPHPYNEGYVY
Chain of ETV6 (P41212 whole entry): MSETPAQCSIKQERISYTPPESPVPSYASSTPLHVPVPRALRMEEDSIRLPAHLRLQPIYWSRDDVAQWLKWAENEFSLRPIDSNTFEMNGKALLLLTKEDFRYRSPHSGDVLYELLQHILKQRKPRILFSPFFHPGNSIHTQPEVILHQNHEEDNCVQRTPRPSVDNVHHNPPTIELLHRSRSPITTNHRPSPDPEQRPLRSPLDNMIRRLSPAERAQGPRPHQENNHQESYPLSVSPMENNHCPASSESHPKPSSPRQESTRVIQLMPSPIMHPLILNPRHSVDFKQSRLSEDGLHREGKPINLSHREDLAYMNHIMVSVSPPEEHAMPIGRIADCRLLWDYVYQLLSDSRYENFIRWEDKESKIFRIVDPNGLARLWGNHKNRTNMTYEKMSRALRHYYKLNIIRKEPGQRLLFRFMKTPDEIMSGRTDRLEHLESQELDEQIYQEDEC

For the sequence CGTTGC, the binding signal with ELK4 is 1.16 fold enrichment (6-mer frequency, TF over GST control); with ETV2, 1.12 fold enrichment (6-mer frequency, TF over GST control); with ELF3 it was 1.07 fold enrichment (6-mer frequency, TF over GST control); in the experiment with ETV1, 1.18 fold enrichment (6-mer frequency, TF over GST control); with ERF it was 1.13 fold enrichment (6-mer frequency, TF over GST control); with ETV3L, 1.17 fold enrichment (6-mer frequency, TF over GST control). Besides, the binding signal with ETS2 is 1.2 fold enrichment (6-mer frequency, TF over GST control); with SPDEF, 1.18 fold enrichment (6-mer frequency, TF over GST control); with ETV7 it was 1.03 fold enrichment (6-mer frequency, TF over GST control); with ELF5 it was 1.03 fold enrichment (6-mer frequency, TF over GST control); in the experiment with ETV3, 1.16 fold enrichment (6-mer frequency, TF over GST control); with ETV6, 1.04 fold enrichment (6-mer frequency, TF over GST control).

Source of the values: PMC7862700, “An all-to-all approach to the identification of sequence-specific readers for epigenetic DNA modifications on cytosine”.
